Among the data in PubChem BioAssay (NCI) are growth values, retold here.

Compounds without any hit were thinned out: in the full panel of roughly 83,000, 20% have a hit.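 96-well plates, one dose, 48 hours. Percent growth reported; active if below 10.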 Values without a mark were called inactive. Calls of active or inactive are those of the source.

Test systems include T-47D breast; BT-549 breast; MDA-MB-435 melanoma; SW-620 colon; MCF7 breast; HCT-116 colon; HCC-2998 colon; KM12 colon.
Common to all, as to assay: NCI-60 one-dose screen, 48 h (100 = growth as untreated, 0 = no growth, -100 = all killed)
Settings in all cases: 10 µM unless noted

As for `COc1cc2cc(Oc3ccc(NC(=O)Nc4ccc(F)c(C(F)(F)F)c4)cc3)c(C)nc2cc1OCCN(C)C`, the growth in the test on T-47D breast was 91.4%; in the test on BT-549 breast it was 99%; with MDA-MB-435 melanoma, 98.2%; in the test with SW-620 colon, 53.7%; in the test on MCF7 breast, -89.6% (active); in the test on HCT-116 colon it was 107%. Moreover, the growth with HCC-2998 colon was 104%; in the test with KM12 colon, 102%.
As to `COc1ccccc1/C=C/C(=O)c1nnn(-c2ccc(F)cc2)c1C`, the growth is 54.9% in the test with T-47D breast; 62% with BT-549 breast; 23.4% with MDA-MB-435 melanoma; 19.9% in the test with SW-620 colon; 7.51% (active) with MCF7 breast; 10.7% with HCT-116 colon. Also, the growth in the test on HCC-2998 colon was 81.3%; in the test with KM12 colon, 32.6%.
As to `CCc1cc2c(cc1Cl)nc1c(=O)[nH]c(=O)nc-1n2CCOCC(C)C`, the growth with T-47D breast was 75.2%; with BT-549 breast it was 94%; in the test on MDA-MB-435 melanoma it was 3.04% (active); in the test on SW-620 colon, 70.2%; with MCF7 breast it was 39.5%; in the test on HCT-116 colon, 37.9%. Further, the growth is 80.3% in the test on HCC-2998 colon and 74.3% with KM12 colon.
Consider `O=C(NCCNc1cc(-c2cn(-c3ccccc3)nc2-c2cccc(O)c2)ccn1)Nc1cc(C(F)(F)F)cc(C(F)(F)F)c1`, for which the growth in the test on T-47D breast is 90.5%; in the test with BT-549 breast it was 99.4%; in the test on MDA-MB-435 melanoma it was 98.4%; with SW-620 colon, 101%; with MCF7 breast, 87.2%; in the test on HCT-116 colon, 89.5%. The values for the growth in the test with HCC-2998 colon and in the test on KM12 colon were 96.2% and 1.09% (active), respectively.
Turning to `N/C(=N\C(N)=N\c1nc2ccccc2s1)c1ccc(Cl)cc1`, the growth in the test on T-47D breast is 68.3%; in the test on BT-549 breast, 94.4%; with MDA-MB-435 melanoma, 96.3%; in the test on SW-620 colon, 103%; in the test with MCF7 breast, 69.3%; with HCT-116 colon, 74.7%. Also, the growth with HCC-2998 colon is 102%; in the test with KM12 colon, 68.4%.
As for `CC1=C(C)C(=O)C(Nc2cccc(C(F)(F)F)c2)=C(Br)C1=O`, the growth was 17.6% in the test on T-47D breast; 110% with BT-549 breast; 103% in the test with MDA-MB-435 melanoma; 48.7% with SW-620 colon; 52.3% in the test on MCF7 breast; 20% with HCT-116 colon. The values for the growth in the test with HCC-2998 colon and in the test on KM12 colon were 108% and 90.7%, respectively.
As for `C#CCN(C)CCCOc1ccc(NC(=O)CCCCCCCCC(=O)NO)cc1Cl`, the growth with T-47D breast was 72.6%; in the test with BT-549 breast, 92.5%; with MDA-MB-435 melanoma, 74.2%; with SW-620 colon it was 63.1%; in the test on MCF7 breast, 31.9%; with HCT-116 colon, 39.2%. The growth with HCC-2998 colon is 71.8%; in the test with KM12 colon it was 83.4%.
For the molecule `CCCCc1nc2c(N)nc3ccccc3c2n1Cc1cccc(CN)c1`, the growth is 74% with T-47D breast; 28.1% in the test on BT-549 breast; 4.8% (active) in the test on MDA-MB-435 melanoma; 52.6% in the test on SW-620 colon; 24.8% in the test on MCF7 breast; 23% in the test on HCT-116 colon. Also, the growth is 59.7% with HCC-2998 colon and 49.9% with KM12 colon.
In the case of `C#CCN(C)CCCOc1ccc(NC(=O)CCCCCCC(=O)NO)cc1Cl`, the growth was -2.41% (active) in the test with T-47D breast; 44.9% in the test with BT-549 breast; -0.594% (active) in the test with MDA-MB-435 melanoma; 11.7% in the test on SW-620 colon; 13.4% in the test on MCF7 breast; 2.96% (active) in the test on HCT-116 colon. The growth was 12.9% with HCC-2998 colon and 24.8% in the test on KM12 colon.
For `COc1ccc(C2CC(c3cccc(OCCCCOc4cccc(C5=NOC(c6ccc(OC)cc6)C5)c4)c3)=NO2)cc1` (stereo not drawn), the growth is 73.7% in the test on T-47D breast; 113% in the test on BT-549 breast; 105% with MDA-MB-435 melanoma; 32.9% in the test on SW-620 colon; 15% in the test on MCF7 breast; -21.9% (active) in the test on HCT-116 colon. The growth was 101% in the test with HCC-2998 colon and 76.2% in the test with KM12 colon.
`Cc1ccccc1Nc1nc(SC(C)C)nc(-c2ccccc2)c1C#N`: the growth with T-47D breast was 88.1%; with BT-549 breast, 97.1%; in the test on MDA-MB-435 melanoma, 44.9%; with SW-620 colon it was 43.1%; with MCF7 breast, 51.6%; in the test on HCT-116 colon, 2.97% (active). The growth is 86.4% in the test on HCC-2998 colon and 94.2% in the test on KM12 colon.
Take `CS(=O)(=O)c1ccc(/C(=N/N=C(N)N)c2ccc(Cl)cc2)cc1`: the growth is 89% with T-47D breast; 85% in the test with BT-549 breast; 8.68% (active) with MDA-MB-435 melanoma; 74.6% in the test on SW-620 colon; 32.8% in the test with MCF7 breast; 73.8% in the test on HCT-116 colon. Besides, the growth in the test with HCC-2998 colon was 91.2%; with KM12 colon, 72%.
For `COc1ccc(/C=N/NC(=O)CSc2nc(-c3cnccn3)cc(-c3cccs3)c2C#N)cc1`, the growth in the test with T-47D breast was 68.7%; in the test with BT-549 breast it was 49.2%; with MDA-MB-435 melanoma, 81.6%; in the test on SW-620 colon it was 93%; with MCF7 breast, 76.8%; with HCT-116 colon it was 22.4%. Further, the growth in the test with HCC-2998 colon was 79.1%; in the test with KM12 colon, 64.7%.
Turning to `Cc1cc2nc3c4cc(C#N)ccc4n(CCN(C)C)c3nc2cc1C`, the growth was 20.2% in the test on T-47D breast; -28.3% (active) with BT-549 breast; -27.4% (active) in the test with MDA-MB-435 melanoma; -9.39% (active) in the test on SW-620 colon; 2.34% (active) with MCF7 breast; -33.3% (active) in the test with HCT-116 colon. Besides, the results for the growth in the test on HCC-2998 colon and with KM12 colon were -73% (active) and -3.36% (active), respectively.
On to `O=C(/C=C/c1cccc(F)c1)c1cccc(OCCCCOc2cccc(C(=O)/C=C/c3cccc(F)c3)c2)c1`, for which the growth was 105% with T-47D breast; 124% in the test with BT-549 breast; 103% in the test with MDA-MB-435 melanoma; 98.1% in the test with SW-620 colon; 54.6% in the test with MCF7 breast; 72.8% in the test on HCT-116 colon. Moreover, the growth in the test on HCC-2998 colon is 114%; in the test on KM12 colon, 110%.
`CN1CCN(Cc2ccc(/C=N/Nc3ccnc4cc(Cl)ccc34)cc2)CC1`: the growth in the test on T-47D breast is 103%; with BT-549 breast, 123%; in the test with MDA-MB-435 melanoma it was 93.6%; in the test on SW-620 colon it was 69.9%; with MCF7 breast, 54.7%; in the test with HCT-116 colon, 37%. Moreover, the growth in the test on HCC-2998 colon is 67.8%; in the test with KM12 colon, 74.8%.
